# From ChEMBL document CHEMBL3433997, “St. Jude Leishmania screening dataset” (2016)
# Where “and” joins values, the source holds several entries; their conditions need not be identical. Identical values can stand only once.
# Target: Glucose transporter (Leishmania mexicana) (UniProt O61059)
# Assay: ST_JUDE_LEISH: Cytotoxicity at 2uM final concentration against transgenic Leishmania Mexicana promastigotes LmGT2 that are glucose transport deficient and complemented with the L. Mexicana glucose transporter 2. Activity is measured by DNA content using SYBR green in vitro
# Format: functional
row,SMILES,inhibition
1,N#Cc1cccc(Nc2nccc(Nc3ccc(Oc4ccccc4)cc3)n2)c1,0.2%
2,CCCCN(Cc1cnccc1-c1ccc(Br)cc1)c1ccc(C(O)(C(F)(F)F)C(F)(F)F)cc1,0%
3,Brc1cc(Br)c2c(c1)C(NCCCNc1nc3ncccc3[nH]1)CCN2 (stereo not given),73.5%
4,O=C(C=Cc1ccc(Cl)c(Cl)c1)NCCCCCN1CCC(CCNS(=O)(=O)c2ccc(Br)cc2)CC1,2.53%
5,N=C(NCCc1c[nH]c2ccccc12)NCc1ccccc1Cl,-1.16%
6,N#Cc1cncc(-c2nc3c(N4CCN(c5cnccn5)CC4)cccc3n2CCNCc2ccccc2)c1,-3.33%
7,Cc1cc2c(cc1C(F)(F)F)N(C(=O)Nc1ccc(C(=O)NC3CCN(Cc4ccccc4)C3)cc1)CC2 (stereo not given),4.54%
8,O=C1C(C2CCC(c3ccc(Cl)cc3)CC2)=C2OCC3COC2(O3)c2ccccc21 (stereo not given),-0.99%
9,Nc1nc(N)c2c(Oc3cccc4ccccc34)cccc2n1,3.17%
10,c1ccc(CN2CCC(NCc3ccccc3-c3ccc(CNCc4ccc5c(c4)OCO5)cc3)CC2)cc1,9.54%
11,O=[N+]([O-])c1ccc(-c2nc3cc(C4=NC5CCCCC5N4)ccc3[nH]2)cc1 (stereo not given),-4.46%
12,O=C(CCN(Cc1ccco1)c1nc(-c2ccc(F)cc2)nc2ccccc12)NC1CC1,9.67%
13,Cc1cccc2nc(-c3cccc(-c4cccc(NC(=O)c5ccc(=O)[nH]n5)c4)c3)[nH]c12,2.2%
14,Cc1ccc(CN(Cc2ccc(C(=O)N(C)C)cc2)Cc2ccc3c(c2)OCCO3)cc1C,0.35%
15,CCCCOc1ccc(C(=O)C(CCC(CNC(C)(C)C)C(=O)c2ccc(OCCCC)cc2)CNC(C)(C)C)cc1 (stereo not given),31.8%
16,O=C(/C=C/c1ccccc1Cl)NC1CCC(CN2CCC(c3c[nH]c4ccncc34)CC2)CC1 (stereo not given),1.34%
17,COc1c(C2=CCN(CCCCNC(=O)c3ccc(-c4ccc(C#N)cc4)cc3)CC2)ccc2c1CCCC2,0.06%
18,Cc1noc(C)c1-c1cccc(CNCc2cccc(-c3cccc(-c4nc5cccc(C)c5[nH]4)c3)c2)c1,-0.78%
19,COc1cc2c(cc1C(F)(F)F)N(C(=O)Nc1cc(F)cc(-c3cccnn3)c1)CC2,2.7%
20,Cc1ccc(Nc2nc3cc(Nc4ccnc(Nc5ccc(CS(C)(=O)=O)cc5)n4)ccc3o2)cc1,5.97%

row,SMILES,inhibition
1,O=c1[nH]ccc2nc(N[C@@H]3CCNC3)nc(Nc3ccc4c(c3)S(=O)(=O)CC4)c12,4.85%
2,O=C(Nc1ccsc1C(=O)NC1CCCCC1)c1ccc(F)cc1,-0.45%
3,COc1ccc(-c2c(C(F)(F)F)nn(C)c2NC(=O)Nc2ccc(F)cc2F)cc1,1.24%
4,N#CC(c1ccc(Br)cc1)c1ccc2c(C(F)(F)F)cc(C(F)(F)F)nc2n1 (stereo not given),0.48%
5,CCOc1ccc(C(Cc2ccccc2)NC(=O)c2cccnc2)cc1OCC (stereo not given),-0.89%
6,COc1ccc(NC(=O)c2csc(-c3cc(NC(=O)c4ccnc(N5CCCC5)c4)ccc3C)c2)cc1N1CCN(C)CC1,-1.28%
7,CCc1ccc(CN2CCC(CNC(=O)c3cc(-c4ccccc4Cl)cs3)C2)cc1 (stereo not given),10.8%
8,Cc1cc2nc(-c3ccc(C(=O)NCc4cccc(F)c4)cc3)[nH]c2cc1C,-1.73%
9,NC(=S)Cc1ccc2c(c1)OCO2,-0.59%
10,CCN1CCN(Cc2c(O)ccc3c(=O)c(Oc4cc(C)cc(C)c4)c(C(F)(F)F)oc23)CC1,54.5%
11,COc1ccc(C[C@H](N)C(=O)N[C@H]2[C@@H](O)[C@H](n3cnc4c(N(C)C)ncnc43)O[C@@H]2CO)cc1,3.16% and 2.8%
12,CN(C)CCN(C)Cc1ccc(-c2ccc3c(Nc4ccc(Oc5ccccn5)cc4)ccnc3c2)o1,-2.18%
13,Cc1ccc2nc(-c3ccc(C(=O)NC4CCN(Cc5ccccc5)CC4)cc3)[nH]c2c1C,0.84%
14,CCc1sc(-c2ccc(C(C)(C)C)cc2)nc1C(=O)NCCCN1CCCC1=O,-4.69%
15,O=C(c1ccc(-c2ccc(-c3nc4ccccc4[nH]3)s2)cc1)N1CCCCC1CN1CCC(O)C1 (stereo not given),4.01%
16,CN1CCN(CCCN(Cc2cccc(-c3cccc(CNCc4ccc5c(c4)OCO5)c3)c2)C(=O)CCC2CCCC2)CC1,10.4%
17,Cc1nnc2c(NC(=O)NC3CCCC3)cc3cc(-c4ccc(CN(C)C)cc4)ccc3n12,0.22%
18,O=C(Nc1ccc(Cn2ncc(N3CCCNCC3)c(Cl)c2=O)cc1)Nc1cc(F)cc(C(F)(F)F)c1,0.99%
19,Cn1ccc(-c2cccc(Nc3ccnc4cc(-c5nccs5)ccc34)c2)n1,-0.17%
20,O=S(=O)(NCCN1CCCC1)c1ccc(-c2cccc(CNCCc3cccs3)c2)cc1,3.91%
